# From PubChem BioAssay
# Values joined by “and” are separate entries in the source; they are usually repeats but may differ in a detail not shown here. Identical values can stand only once. Inconclusive results are not listed. For some of these results: Results with a measured potency or affinity are listed apart. Active and inactive are the calls of the source. Unless noted, how the calls were made is not given here.
# Experiments:
# [1] = circadian clock period modulators, cell-based, LOPAC library, luminescence reporter (AID 2774); conditions: circadian reporter cells, at 7 µM, actives lie on both sides;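 further: values are relative to mean of DMSO wells on each plate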
# [2] = hESC survival regulators, cell-based (AID 493140); conditions: human embryonic stem cell survival screen; stronger effect = higher value;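 further: cells exposed to compounds for four days before counting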
# [3] = liver-stage malaria parasite growth inhibition, primary screen, cell-based, HepG2, luciferase luminescence, HepG2 viability (AID 624349; in the data active means parasite load remaining mostly below about 12%, no sharp cut-off; inactive means mostly above about 10%;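 further: 100% = mean of DMSO negative control wells on the same plate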); conditions: P. berghei liver stage in HepG2, luciferase luminescence, concentration not given here; parasite load remaining: stronger effect = lower value; viability: measured here: HepG2 viability without parasites
# [4] = test system: Hepatitis C virus NS3 helicase; assay: HCV NS3 helicase inhibitors, primary screen, biochemical, fluorescence polarization, LOPAC1280 library (AID 687035; in the data active means inhibition above about 37%); conditions: Purified HCV NS3 helicase, Cy5-dT15 ssDNA binding fluorescence polarization; stronger effect = higher value; concentration not given here
# [5] = Cy5 fluorescence quenching or enhancement artefacts, artefact control for HCV NS3 helicase inhibitor project, biochemical, LOPAC1280 (AID 687037); conditions: Cy5-DNA-NS3h complex fluorescence interference counterscreen
# [6] = differential killing of epithelial or mesenchymal cells, primary screen, imaging, PC-3E GFP, TEM4-18 mCherry, co-culture (AID 1345086;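 active means compounds killing one labelled cell type while sparing the other, by normalised counts and ratio limits, not self-fluorescent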;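 on all read-outs here: cells exposed to compound for 72 h before imaging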;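 on red/green cell ratio (normalised): normalised mesenchymal count divided by normalised epithelial count so high means epithelial killing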); conditions: imaging cell counts, at 1 µM; for red/green cell ratio (normalised): actives lie on both sides
# [7] = test system: Aerobactin synthetase IucA (Klebsiella pneumoniae, hypervirulent); assay: IucA enzyme inhibition, biochemical, LOPAC library, absorbance readout (AID 1346212); conditions: IucA enzyme assay, absorbance (OD) readout; stronger effect = lower value;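 tested at 8 µM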;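 further: 100% = no compound wells and 0% = no enzyme wells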
# [8] = sensitizers of A549 cells to miR-34 induction, primary screen, imaging, A549 dox-inducible miR-34, nuclei and caspase counts (AID 1347080;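 active means compounds whose cell count with miR-34 switched on is under 0.7 times the count with it off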); conditions: A549 miR-34 inducible, Hoechst nuclei count, 48 h
# [9] = phospholipid biosynthesis inhibitors in animal cells, primary screen, cell-based, LOPAC library, screen 4 (AID 1347384); conditions: phospholipid biosynthesis inhibition screen, at 10 µM
# [10] = viability rescue of complex I mutant cybrids, primary screen, cell-based, galactose medium, ATP luminescence (AID 1645843;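 active means z-score of at least 1.8 in each of two replicates, scored against plate mean and spread of sample wells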;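 further: positive z means more ATP and so rescue of galactose-driven cybrid death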); conditions: complex I mutant cybrid cells, 72 h, stronger effect = higher value
# [11] = test system: Aerobactin synthetase IucA (Klebsiella pneumoniae hvKP1); assay: Biochemical IucA enzyme inhibition primary screen of the Spectrum library (AID 1346200); conditions: malachite green pyrophosphate, A620, at 8 µM, stronger effect = lower value;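 further: 100% = wells without compound and 0% = wells lacking enzyme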
# [12] = polyglutamine-triggered caspase-3 activation inhibitors, cell-based (AID 1583); conditions: polyglutamine-induced caspase-3 activation, cell assay; stronger effect = higher value;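 tested at 10 µM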
# [13] = suppressors of polyQ aggregation in yeast, 75Q-TubU reporter (AID 1593); conditions: Yeast 75Q polyglutamine aggregation reporter
# [14] = rescue of polyQ-huntingtin neuronal dysfunction in worms, whole organism, C. elegans mechanosensory neurons, N-terminal huntingtin (AID 1599); conditions: touch response, stronger effect = higher value
# [15] = inhibitors of mitochondrial cytochrome c release, biochemical, purified mitochondria (AID 1603); conditions: stronger effect = lower value;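 further: mouse liver mitochondria challenged with calcium chloride; signal normalized to the plate average as 100%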
# [16] = inhibitors of polyQ protein aggregation (AID 1604); conditions: polyglutamine-induced protein aggregation inhibition assay; stronger effect = higher value; tested at 2.5 µM
# [17] = enhancers of glutamate uptake in motor neurons, MN-1 cell line (AID 1612); conditions: MN-1 motor neuron cells, stronger effect = higher value;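 further: tested at 1 µM final; 0% = mean of DMSO vehicle wells on each plate; positive means more glutamate uptake than control and negative means less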
# [18] = suppressors of polyglutamine aggregation in yeast, 75Q-TubH (AID 1616); conditions: S. cerevisiae 75Q-TubH polyglutamine aggregation suppression; stronger effect = higher value
# [19] = survival rescue of mitochondrial mutant cells in low glucose, primary screen, MELAS cybrids, Rieske KO mouse fibroblasts, CellTiter-Glo (AID 1508586;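 active means mean z-score across replicates of 1.96 or higher in either the MELAS or the Rieske mutant cell line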;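 further: z relative to plate mean and SD of compound and empty wells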)
# [20] = target: Mitogen-activated protein kinase 7 (Homo sapiens) (UniProt Q13164); assay: ERK5 transactivation activators in reporter cells, primary screen, cell-based, HTS (AID 1508626;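 active means luciferase signal above three times the same-plate solvent-only control wells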;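 further: luciferase driven by Gal4-ERK5 fusion binding five Gal4 sites before minimal TATA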); conditions: HeLa Gal4-ERK5 transactivation, 18 h, at 5 µM, stronger effect = higher value
# [21] = target: ATP-dependent translocase ABCB1 (Homo sapiens) (UniProt P08183); assay: MDR1 (ABCB1) efflux transporter inhibition, cell-based (AID 377; in the data active means fluorescence slope change above about 50%); conditions: MDR1-expressing cells, fluorescent substrate accumulation slope; stronger effect = higher value; concentration not given here
# [22] = target: Huntingtin (Homo sapiens) (UniProt P42858); assay: inhibitors of mutant Htt aggregation in vitro, dose response, QA1 (AID 1584); conditions: in vitro mutant huntingtin aggregation assay; confirmation test; at 10 µM; stronger effect = lower value
# [23] = protection against mutant huntingtin cytotoxicity, PC12 cells, LDH release (AID 1610); conditions: PC12 mutant huntingtin toxicity, final LDH at 4 uM, stronger effect = lower value
# [24] = measured here: epithelial PC-3E GFP cell survival
# [25] = measured here: mesenchymal TEM4-18 mCherry cell survival
# [26] = measured here: relative caspase fold change +Dox/-Dox
# [27] = measured here: total cells with miR-34 induction, stronger effect = lower value
# [28] = measured here: total cells without miR-34 induction
# [29] = counts scaled to control wells, 1 = unselective
# [30] = MELAS cybrid survival, CellTiter-Glo 48 h, stronger effect = higher value
# [31] = Rieske KO mouse fibroblast survival, CellTiter-Glo 72 h
# Chain of Mitogen-activated protein kinase 7 (Homo sapiens) (Q13164 whole entry, looked up, the tested form may be a part): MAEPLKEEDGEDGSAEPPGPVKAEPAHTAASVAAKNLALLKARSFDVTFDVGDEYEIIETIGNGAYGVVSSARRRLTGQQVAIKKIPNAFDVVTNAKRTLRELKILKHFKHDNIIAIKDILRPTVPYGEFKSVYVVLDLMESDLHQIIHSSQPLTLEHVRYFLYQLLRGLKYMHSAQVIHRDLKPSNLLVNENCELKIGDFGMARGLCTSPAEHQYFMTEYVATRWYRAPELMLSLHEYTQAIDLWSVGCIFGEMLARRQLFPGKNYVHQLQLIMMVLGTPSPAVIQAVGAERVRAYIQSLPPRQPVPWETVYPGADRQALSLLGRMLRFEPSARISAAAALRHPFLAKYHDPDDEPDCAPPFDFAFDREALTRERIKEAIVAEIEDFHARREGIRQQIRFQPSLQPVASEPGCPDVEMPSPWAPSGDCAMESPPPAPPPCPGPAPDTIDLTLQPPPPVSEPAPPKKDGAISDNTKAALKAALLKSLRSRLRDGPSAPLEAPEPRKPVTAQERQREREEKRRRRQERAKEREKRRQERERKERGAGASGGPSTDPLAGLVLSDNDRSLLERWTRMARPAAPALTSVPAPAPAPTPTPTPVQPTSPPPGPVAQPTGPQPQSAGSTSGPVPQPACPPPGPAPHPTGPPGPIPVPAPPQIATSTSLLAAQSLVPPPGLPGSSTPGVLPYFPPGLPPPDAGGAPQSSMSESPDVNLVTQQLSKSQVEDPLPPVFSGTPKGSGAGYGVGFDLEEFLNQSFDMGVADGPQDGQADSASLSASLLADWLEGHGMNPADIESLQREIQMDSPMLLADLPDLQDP
# Chain of ATP-dependent translocase ABCB1 (Homo sapiens) (P08183 whole entry, looked up): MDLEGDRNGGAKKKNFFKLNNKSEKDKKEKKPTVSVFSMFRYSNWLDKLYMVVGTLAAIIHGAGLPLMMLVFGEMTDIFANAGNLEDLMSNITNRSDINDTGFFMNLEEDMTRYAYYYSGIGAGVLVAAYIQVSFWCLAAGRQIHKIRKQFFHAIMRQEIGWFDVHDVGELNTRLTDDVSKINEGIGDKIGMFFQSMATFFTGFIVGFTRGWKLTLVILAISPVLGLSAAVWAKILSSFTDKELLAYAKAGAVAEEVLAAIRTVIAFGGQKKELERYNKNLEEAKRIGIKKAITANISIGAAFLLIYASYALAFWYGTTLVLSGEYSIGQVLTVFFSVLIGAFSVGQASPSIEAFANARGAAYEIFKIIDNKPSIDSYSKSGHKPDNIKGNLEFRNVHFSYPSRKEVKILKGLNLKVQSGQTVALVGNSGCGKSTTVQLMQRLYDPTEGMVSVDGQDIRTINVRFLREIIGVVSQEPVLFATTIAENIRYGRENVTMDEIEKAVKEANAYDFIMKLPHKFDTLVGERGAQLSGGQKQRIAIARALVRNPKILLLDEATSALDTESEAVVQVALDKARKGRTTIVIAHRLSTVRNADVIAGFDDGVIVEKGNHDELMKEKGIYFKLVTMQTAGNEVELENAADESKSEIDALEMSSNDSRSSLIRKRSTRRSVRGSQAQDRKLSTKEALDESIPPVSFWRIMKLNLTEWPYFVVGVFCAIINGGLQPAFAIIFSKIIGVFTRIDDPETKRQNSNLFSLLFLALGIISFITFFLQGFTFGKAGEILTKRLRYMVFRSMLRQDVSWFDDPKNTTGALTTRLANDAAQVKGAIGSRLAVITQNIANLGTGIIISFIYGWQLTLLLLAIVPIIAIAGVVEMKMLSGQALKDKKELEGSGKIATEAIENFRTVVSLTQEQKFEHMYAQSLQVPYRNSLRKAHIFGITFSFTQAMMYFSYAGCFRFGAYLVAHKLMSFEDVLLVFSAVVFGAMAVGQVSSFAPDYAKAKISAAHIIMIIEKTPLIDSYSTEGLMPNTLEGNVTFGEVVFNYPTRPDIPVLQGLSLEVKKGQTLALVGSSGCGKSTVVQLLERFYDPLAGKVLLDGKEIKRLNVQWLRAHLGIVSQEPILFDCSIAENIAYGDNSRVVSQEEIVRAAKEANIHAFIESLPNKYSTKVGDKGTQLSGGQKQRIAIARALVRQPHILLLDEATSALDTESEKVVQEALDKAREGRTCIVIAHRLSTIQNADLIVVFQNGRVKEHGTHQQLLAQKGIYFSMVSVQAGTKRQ
smiles,measurement,setting,value
C[N+]1(C)C2CCC1CC(OC(=O)C(CO)c1ccccc1)C2 (stereo not drawn),period change,[1],0.05 hour (inactive) and -0.075 hour (inactive)
same,survival,[2],5.08 (inactive)
same,parasite load remaining,[3],37.4% (inactive)
same,viability,[3],106%
same,inhibition,[4],-4% (inactive) and -3% (inactive)
same,fluorescence ratio (interference),[5],1 (inactive)
same,red/green cell ratio (normalised),[6],1.05 (inactive)
same,normalised cell number,[6]; [24],0.95
same,normalised cell number,[6]; [25],1
same,remaining activity,[7],112% (inactive)
same,fold change,[8]; stronger effect = lower value,1.08 (inactive) and 0.98 (inactive) and 0.858 (inactive)
same,fold change,[8]; [26],1.57 and 0.863 and 5.64
same,cell count,[8]; [27],9760 and 10000 and 10600
same,cell count,[8]; [28],9050 and 10200 and 12400
same,outcome,[9],inactive
same,z-score,[10],0.49 (inactive) and 0.65 (inactive)
O=c1[nH]c(=O)n(Cl)c(=O)n1Cl,red/green cell ratio (normalised),[6],1.21 (inactive)
same,normalised cell number,[6]; [24],0.87
same,normalised cell number,[6]; [25],1.05
same,fold change,[8]; stronger effect = lower value,0.959 (inactive)
same,fold change,[8]; [26],0.94
same,cell count,[8]; [27],8550
same,cell count,[8]; [28],8920
O=c1cccc2n1C[C@H]1CNCC2C1,parasite load remaining,[3],64.2% (inactive)
same,viability,[3],103%
same,red/green cell ratio (normalised),[6],0.78 (inactive)
same,normalised cell number,[6]; [24],1.31
same,normalised cell number,[6]; [25],1.02
same,activity remaining,[11],107% (inactive)
O=C(O)Cc1cnc[nH]1,period change,[1],0.01 h (inactive)
same,inhibition,[4],-1% (inactive)
same,fluorescence ratio (interference),[5],1 (inactive)
same,red/green cell ratio (normalised),[6]; [29],0.87 (inactive)
same,normalised cell number,[6]; [24],1.11
same,normalised cell number,[6]; [25],0.97
same,remaining activity,[7],121% (inactive)
same,fold change,[8]; stronger effect = lower value,0.943 (inactive)
same,fold change,[8]; [26],1.63
same,cell count,[8]; [27],10100
same,cell count,[8]; [28],10700
same,outcome,[9],inactive
same,z-score,[10],-0.12 (inactive)
CS(=N)(=O)CC[C@H](N)C(=O)O (stereo partly drawn),period change,[1],-0.08 h (inactive)
same,survival,[2],9.75 (inactive)
same,parasite load remaining,[3],18.6% (inactive) and 51.3% (inactive)
same,viability,[3],102% and 77.3%
same,inhibition,[4],-3% (inactive)
same,fluorescence ratio (interference),[5],1 (inactive)
same,red/green cell ratio (normalised),[6],0.94 (inactive)
same,normalised cell number,[6]; [24],1.08
same,normalised cell number,[6]; [25],1.02
same,remaining activity,[7],115% (inactive)
same,fold change,[8]; stronger effect = lower value,1.04 (inactive) and 0.811 (inactive)
same,fold change,[8]; [26],0.701 and 1.11
same,cell count,[8]; [27],10400 and 8780
same,cell count,[8]; [28],9920 and 10800
same,outcome,[9],inactive
same,z-score,[10],0.45 (inactive)
OCC(O)[C@H]1O[C@@H]2O[C@H](C(Cl)(Cl)Cl)O[C@@H]2[C@H]1O (stereo partly drawn),red/green cell ratio (normalised),[6],0.83 (inactive)
same,normalised cell number,[6]; [24],1.02
same,normalised cell number,[6]; [25],0.85
same,fold change,[8]; stronger effect = lower value,0.871 (inactive)
same,fold change,[8]; [26],0.819
same,cell count,[8]; [27],8180
same,cell count,[8]; [28],9390
CN1CC(CNC(=O)OCc2ccccc2)CC2c3cccc4c3c(cn4C)CC21 (stereo not drawn),inhibition,[12],-46%
same,score,[13],1.1
same,rescue above control,[14],11.5
same,cytochrome c release ratio,[15],0.97
same,inhibition of aggregation,[16],12.2%
same,glutamate uptake change,[17],5.85%
same,aggregation suppression score,[18],1.13
same,red/green cell ratio (normalised),[6],0.64 (inactive)
same,normalised cell number,[6]; [24],1.26
same,normalised cell number,[6]; [25],0.81
same,activity remaining,[11],113% (inactive)
C=C/C=C\CC1=C[C@@H](OC(=O)[C@@H]2[C@@H](C=C(C)C)C2(C)C)CC1=O,red/green cell ratio (normalised),[6],0.66 (inactive)
same,normalised cell number,[6]; [24],1.35
same,normalised cell number,[6]; [25],0.89
same,fold change,[8]; stronger effect = lower value,0.949 (inactive)
same,fold change,[8]; [26],1.14
same,cell count,[8]; [27],8080
same,cell count,[8]; [28],8520
COC1=CC(=O)OC(/C=C/c2ccccc2)C1 (stereo not drawn),red/green cell ratio (normalised),[6],0.84 (inactive)
same,normalised cell number,[6]; [24],0.94
same,normalised cell number,[6]; [25],0.79
same,fold change,[8]; stronger effect = lower value,0.833 (inactive)
same,fold change,[8]; [26],1.16
same,cell count,[8]; [27],4840
same,cell count,[8]; [28],5810
CC(C)(N)Cc1ccccc1,parasite load remaining,[3],7.56% (inactive)
same,viability,[3],113%
same,red/green cell ratio (normalised),[6],0.91 (inactive)
same,normalised cell number,[6]; [24],1.06
same,normalised cell number,[6]; [25],0.97
same,fold change,[8]; stronger effect = lower value,0.89 (inactive)
same,fold change,[8]; [26],4.46
same,cell count,[8]; [27],11900
same,cell count,[8]; [28],13300
same,z-score,[19]; [30],-0.229 (inactive)
same,z-score,[19]; [31],-0.552
same,luciferase signal,[20],64 AU (inactive)
Cc1cc(OC(=O)N2CCCCC2)c(C(C)C)cc1[N+](C)(C)C,red/green cell ratio (normalised),[6]; [29],0.97 (inactive)
same,normalised cell number,[6]; [24],1.16
same,normalised cell number,[6]; [25],1.13
same,activity remaining,[11],125% (inactive)
same,luciferase signal,[20],48 AU (inactive)
C[N+]1(C)CCOC(O)(c2ccc(-c3ccc(C4(O)C[N+](C)(C)CCO4)cc3)cc2)C1 (stereo not drawn),fluorescence slope change,[21],1.8% (inactive)
same,period change,[1],0.02 h (inactive)
same,survival,[2],3.33 (inactive)
same,parasite load remaining,[3],172% (inactive) and 77.5% (inactive)
same,viability,[3],105% and 75.6%
same,inhibition,[4],3% (inactive)
same,fluorescence ratio (interference),[5],1 (inactive)
same,red/green cell ratio (normalised),[6],0.92 (inactive)
same,normalised cell number,[6]; [24],1.15
same,normalised cell number,[6]; [25],1.05
same,remaining activity,[7],108% (inactive)
same,fold change,[8]; stronger effect = lower value,1.02 (inactive) and 0.872 (inactive)
same,fold change,[8]; [26],0.804 and 1.21
same,cell count,[8]; [27],10300 and 8560
same,cell count,[8]; [28],10200 and 9810
same,outcome,[9],inactive
same,z-score,[19]; [30],-0.344 (inactive)
same,z-score,[19]; [31],-0.223
same,z-score,[10],0.135 (inactive)
C=C(C)C1Cc2c(ccc3c(=O)c4c(oc23)COc2cc(OC)c(OC)cc2-4)O1 (stereo not drawn),red/green cell ratio (normalised),[6],0.91 (inactive)
same,normalised cell number,[6]; [24],0.94
same,normalised cell number,[6]; [25],0.86
same,activity remaining,[11],126% (inactive)
same,luciferase signal,[20],56 AU (inactive)
CC(C)=CCCC1(C)C=Cc2c(O)c3c(c(CC=C(C)C)c2O1)OC12C(=CC4CC1C(C)(C)OC2(C/C=C(/C)C(=O)O)C4=O)C3=O (stereo not drawn),inhibition,[12],78.5%
same,aggregation ratio,[22],0.274
same,score,[13],0.45
same,rescue above control,[14],-1.66
same,cytochrome c release ratio,[15],3.17
same,inhibition of aggregation,[16],100%
same,normalised LDH release,[23],0.491
same,glutamate uptake change,[17],-92.9%
same,aggregation suppression score,[18],0.449
same,red/green cell ratio (normalised),[6],1.03 (inactive)
same,normalised cell number,[6]; [24],1.09
same,normalised cell number,[6]; [25],1.13
same,activity remaining,[11],120% (inactive)
CC(=O)O[C@@H]1CC[C@]2(C)C3CC[C@]4(C)C(=O)CCC4C3CC[C@H]2C1 (stereo partly drawn),parasite load remaining,[3],51% (inactive)
same,viability,[3],94%
same,red/green cell ratio (normalised),[6],1.18 (inactive)
same,normalised cell number,[6]; [24],0.95
same,normalised cell number,[6]; [25],1.12
same,activity remaining,[11],99.4% (inactive)
COc1cc2c(cc1O)CC1c3c(cc(O)c(OC)c3-2)CCN1C (stereo not drawn),survival,[2],4.08 (inactive)
same,parasite load remaining,[3],73.5% (inactive)
same,viability,[3],80.3%
same,red/green cell ratio (normalised),[6],0.97 (inactive)
same,normalised cell number,[6]; [24],1.11
same,normalised cell number,[6]; [25],1.07
same,activity remaining,[11],119% (inactive)
COc1cc2c3cc1Oc1c(OC)c(OC)cc4c1[C@@H](Cc1cccc(c1)Oc1ccc(c(O)c1)C[C@@H]3N(C)CC2)N(C)CC4,parasite load remaining,[3],114% (inactive)
same,viability,[3],67.7%
same,red/green cell ratio (normalised),[6],1.03 (inactive)
same,normalised cell number,[6]; [24],0.83
same,normalised cell number,[6]; [25],0.86
same,activity remaining,[11],112% (inactive)
